Out of some 310,000 compounds screened, about 14,000 (4.5%) showed an effect of 50% or more. Effects have a minus sign here. Only a selection was taken, and strong results are over-represented in it overall.
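Further: peak tail current of the secondary pulse compared with the same well before compound.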

The assay deals with human ether-à-go-go-related gene (hERG) potassium channel (human, UniProt Q12809). Kind of assay: primary screen, population patch clamp on CHO cells stably expressing hERG; higher = less effect of the substance.
Chain of human ether-à-go-go-related gene (hERG) potassium channel (Q12809 whole entry, looked up): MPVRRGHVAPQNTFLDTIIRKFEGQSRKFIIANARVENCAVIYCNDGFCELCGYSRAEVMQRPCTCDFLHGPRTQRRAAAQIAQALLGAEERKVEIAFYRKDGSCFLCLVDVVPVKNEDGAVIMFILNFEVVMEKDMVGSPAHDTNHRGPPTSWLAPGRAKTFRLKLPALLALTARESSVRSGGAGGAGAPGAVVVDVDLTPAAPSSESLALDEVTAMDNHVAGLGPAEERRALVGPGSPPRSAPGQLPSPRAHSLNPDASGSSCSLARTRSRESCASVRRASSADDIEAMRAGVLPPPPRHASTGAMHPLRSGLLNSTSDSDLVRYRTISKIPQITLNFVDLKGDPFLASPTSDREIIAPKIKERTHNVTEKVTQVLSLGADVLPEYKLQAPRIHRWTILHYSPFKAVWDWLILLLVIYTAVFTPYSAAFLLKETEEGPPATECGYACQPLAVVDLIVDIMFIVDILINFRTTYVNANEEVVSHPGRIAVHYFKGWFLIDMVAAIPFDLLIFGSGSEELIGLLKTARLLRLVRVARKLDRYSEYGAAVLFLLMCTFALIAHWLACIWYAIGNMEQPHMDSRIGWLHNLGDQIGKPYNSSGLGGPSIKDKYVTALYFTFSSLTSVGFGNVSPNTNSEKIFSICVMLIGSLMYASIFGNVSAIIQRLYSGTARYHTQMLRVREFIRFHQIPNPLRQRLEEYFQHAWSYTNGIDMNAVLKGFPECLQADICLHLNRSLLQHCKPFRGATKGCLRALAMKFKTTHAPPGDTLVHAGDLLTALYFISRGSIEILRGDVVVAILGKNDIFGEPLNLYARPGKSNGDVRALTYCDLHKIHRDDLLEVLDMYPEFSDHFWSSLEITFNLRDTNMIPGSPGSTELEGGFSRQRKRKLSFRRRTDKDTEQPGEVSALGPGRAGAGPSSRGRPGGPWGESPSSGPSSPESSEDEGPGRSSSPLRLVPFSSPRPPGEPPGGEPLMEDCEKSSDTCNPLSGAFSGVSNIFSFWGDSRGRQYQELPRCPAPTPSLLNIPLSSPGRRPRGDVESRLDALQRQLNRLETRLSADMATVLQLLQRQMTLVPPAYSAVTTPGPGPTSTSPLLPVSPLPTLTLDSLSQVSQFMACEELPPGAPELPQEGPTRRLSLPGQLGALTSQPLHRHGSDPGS
Take `CN1CCN(c2nc(-c3cccnc3)nc3ccccc23)CC1`: the “hERG current change (%, negative = inhibition) at 10uM” value was determined as -48.5%.
As to `O=C(Nc1nnc(-c2ccco2)s1)c1ccccc1`, the “hERG current change (%, negative = inhibition) at 10uM” value is 8.26%.
In the case of `Cc1ccc2c(c1)CCCN2N=O`, the “hERG current change (%, negative = inhibition) at 10uM” value is on record as 0.938%.
Regarding `CC(C(Sc1ccccc1N)c1ccccc1)[N+](=O)[O-]` (stereo not shown), the “hERG current change (%, negative = inhibition) at 10uM” value is recorded as 7.82%.
In the case of `COc1ccc2sc(N(CCN(C)C)C(=O)/C=C/c3cccs3)nc2c1.Cl` it was -33.2%.
With `CCC(=O)NCCNc1nc2cc(C)cc(C)c2cc1C#N`, the “hERG current change (%, negative = inhibition) at 10uM” value was found to be 58.1%.
For the molecule `O=c1c(C(c2nnnn2C2CCCCC2)N2CCCCC2)coc2ccc(Cl)cc12` (stereo not shown), the “hERG current change (%, negative = inhibition) at 10uM” value was 0.931%.
For the molecule `CCn1cc(C(=O)NCCCN(CC(C)C)CC(C)C)c(=O)c2cc(S(=O)(=O)N3CCOCC3)ccc21`, the “hERG current change (%, negative = inhibition) at 10uM” value is recorded as -11.3%.
Turning to `Cc1cc(C(=O)Nc2ccc(Nc3ccccc3)cc2)ccc1[N+](=O)[O-]`, the “hERG current change (%, negative = inhibition) at 10uM” value is listed as 17.3%.
As to `COc1cc(NC(=O)C(C)N2CCN(C(=O)C3CC3)CC2)cc(OC)c1` (stereo not shown), the “hERG current change (%, negative = inhibition) at 10uM” value is listed as -16.1%.
For `O=C(Nc1cccc(O)c1)C1CC(c2c(F)cccc2Cl)=NO1` (stereo not shown), the “hERG current change (%, negative = inhibition) at 10uM” value is -15.6%.
With `CCCN(Cc1ccccc1)C(=S)Nc1ccc(OCC)cc1`, the “hERG current change (%, negative = inhibition) at 10uM” value is on record as -35.8%.
With `CCN(CCCNC(=O)c1c(C)cc(=O)oc1C)c1ccccc1`, the “hERG current change (%, negative = inhibition) at 10uM” value was -52.7%.
Take `COc1ccc(/C=N/Nc2nnc(Cc3ccccc3)c(=O)[nH]2)cc1`: the “hERG current change (%, negative = inhibition) at 10uM” value is on record as -15.1%.
To `CCc1ccc(CN2CCCC(CNC(=O)c3cc(OC)cc(OC)c3)C2)cc1` (stereo not shown) belongs -69.9%.
As to `COc1ccc(C)cc1NC(=O)CN1CCN(c2ccc(F)cc2)CC1`, the “hERG current change (%, negative = inhibition) at 10uM” value was -50.4%.
For the molecule `O=C(CN1CCCCC1)N/N=C/c1ccc(Cl)cc1Cl`, the “hERG current change (%, negative = inhibition) at 10uM” value is listed as -39.1%.
In the case of `CCOc1cc(CN2CCCC(CNC(=O)c3ccc(F)cc3)C2)ccc1OC` (stereo not shown) it was -66.2%.
`CCN(CC)C(=O)N1CCN(C(=O)N2CCOCC2)CC1`: the “hERG current change (%, negative = inhibition) at 10uM” value is 29.8%.
Regarding `CCCCCN(C(=O)CN1CCC(Cc2ccccc2)CC1)c1c(N)n(CCCC)c(=O)[nH]c1=O`, the “hERG current change (%, negative = inhibition) at 10uM” value came out at -48.1%.
Consider `Cc1ccc(-c2ccc(=O)n(CCC(=O)NCc3ccccn3)n2)cc1`, for which the “hERG current change (%, negative = inhibition) at 10uM” value is -61%.
Regarding `CN(C)c1ccc(/C=N/NC(=O)c2ccc(Cn3cc(Br)cn3)o2)cc1`, the “hERG current change (%, negative = inhibition) at 10uM” value was -46.1%.
Take `COc1ccc(CNC(=O)C2CCN(S(=O)(=O)c3ccc4c(c3)NC(=O)CO4)CC2)cc1`: the “hERG current change (%, negative = inhibition) at 10uM” value is recorded as 16.7%.
As for `O=C(c1ccc(C(F)(F)F)cc1)C1CCCN(Cc2ccc(CO)o2)C1` (stereo not shown), the “hERG current change (%, negative = inhibition) at 10uM” value is -24.6%.
As for `COC(=O)N/N=C(\C)c1ccc(C)c([N+](=O)[O-])c1`, the “hERG current change (%, negative = inhibition) at 10uM” value is -0.21%.
In the case of `CN(C)CCCn1c(SCC(=O)N2c3ccccc3Sc3ccccc32)nc2ccccc2c1=O` it was -39.5%.
With `CCCCn1cnc2c(oc3nc4c(cc32)CCCC4)c1=O`, the “hERG current change (%, negative = inhibition) at 10uM” value is recorded as -55.5%.
In the case of `Cc1nn(C)c(Oc2cccc(Cl)c2)c1C#N` it was 8.31%.
As to `C=CCN(CC=C)C(=O)c1ccc(OC2CCN(Cc3ccccn3)CC2)cc1`, the “hERG current change (%, negative = inhibition) at 10uM” value is -9.67%.
With `CCOc1ccc2ncc(S(=O)(=O)c3ccccc3)c(N3CCC4(CC3)OCCO4)c2c1`, the “hERG current change (%, negative = inhibition) at 10uM” value is -42.4%.
Take `O=C(CO/N=C/c1ccc(Cl)cc1Cl)NNC(=O)c1ccc(Cl)cc1Cl`: the “hERG current change (%, negative = inhibition) at 10uM” value is listed as 3.17%.
For `O=C(c1ccc(-c2ccccc2)c(F)c1)C1CCCN(CCCn2cccn2)C1` (stereo not shown), the “hERG current change (%, negative = inhibition) at 10uM” value was -69.6%.
Turning to `Cc1cc(OCCN2CCCCCC2)ccc1[N+](=O)[O-].O=C(O)C(=O)O`, the “hERG current change (%, negative = inhibition) at 10uM” value stood at -46.2%.
`O=C(O)C1CCN(C(=O)COc2ccc(Br)cc2)CC1`: the “hERG current change (%, negative = inhibition) at 10uM” value was 38%.
As to `Cc1ccc(-c2ccc(=O)n(CC(=O)NCCN3C(C)CCCC3C)n2)cc1` (stereo not shown), the “hERG current change (%, negative = inhibition) at 10uM” value is 0.00388%.
In the case of `CN(C)c1nc2c(c(=O)[nH]c(=O)n2C)n1CCCc1ccccc1` it was -19.1%; in that of `COc1ccc(CC(=O)NC(=S)Nc2ccc(S(N)(=O)=O)cc2)cc1`, -17.6%.
As for `O=P(O)(O)O.c1ccc(CN(CC2=NCCN2)c2ccccc2)cc1`, the “hERG current change (%, negative = inhibition) at 10uM” value is recorded as -17.3%.
Consider `CN(C)c1ccc(CNn2cnnc2SCc2ccc(F)cc2)cc1`, for which the “hERG current change (%, negative = inhibition) at 10uM” value amounted to -9.48%.
Regarding `CCOC(=O)C1CCC(CNCc2ccccc2C)CC1.Cl` (stereo not shown), the “hERG current change (%, negative = inhibition) at 10uM” value is -24.4%.
`CN(CC(=O)Nc1cccc(F)c1)C(=O)Cc1n[nH]c(=O)c2ccccc12`: the “hERG current change (%, negative = inhibition) at 10uM” value was 5.31%.
As for `CCCCC(=O)NC1(C(F)(F)F)C(=O)Nc2c1c(=O)n(C)c(=O)n2C` (stereo not shown), the “hERG current change (%, negative = inhibition) at 10uM” value is -4.15%.
Regarding `O=C1NC(=O)C(CCc2ccncc2)(CCc2ccncc2)C(=O)N1Cc1ccccc1`, the “hERG current change (%, negative = inhibition) at 10uM” value was -72.5%.
Turning to `COc1ccc(-n2cc(CNCc3cccnc3)c(-c3cccc(F)c3)n2)cc1`, the “hERG current change (%, negative = inhibition) at 10uM” value is on record as -47.7%.
With `COc1ccc(CNS(=O)(=O)CCNC(=O)c2cccc(OC)c2)cc1`, the “hERG current change (%, negative = inhibition) at 10uM” value is reported as -78.1%.
To `O=C(Nc1ccc(Cl)cc1)N(Cc1cccnc1)Cc1ccco1` belongs -63.9%.

The record behind these values is article PMC4336329 (PLoS ONE, 2015).
